# Measured values from PubChem BioAssay AID1159580 (chemical genetic matrix, 2015).
# Where “and” joins values, the source holds several entries; their conditions need not be identical. Equal entries are not always repeated. About 2,000 (36%) of roughly 5,500 compounds were called active. Roughly 18% stayed inconclusive and do not appear here. Rule as the data show it: active = normalized growth mostly below about 0.91 (no sharp cut-off); inconclusive = no clear call, values can overlap the other calls; inactive = mostly above about 0.92. The list shows a part of the results.
# Test: chemical genetic growth profiling, strain panel (AID 1159580);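 also: tested at 20 µM; growth read once vehicle control cultures reached saturation at 30 °C; 1 = growth at the plate median or of vehicle wells; lower values mean less growth of the strain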
# Details: growth OD
smiles,measurement,setting,value
COc1cc(OC)c2c(=O)cc(-c3ccccc3)oc2c1,normalized growth,"S. cerevisiae deletion strains, locus YAL013W, strain DEP1, stronger effect = lower value",0.912 (inactive)
same,normalized growth,"S. cerevisiae deletion strains, locus YBR021W, strain FUR4, stronger effect = lower value",0.978 (inactive)
same,normalized growth,"S. cerevisiae deletion strains, locus YBR229C, strain ROT2, stronger effect = lower value",0.949 (inactive)
same,normalized growth,"S. cerevisiae deletion strains, locus YCL029C, strain bik1, stronger effect = lower value",0.957 (inactive)
same,normalized growth,"S. cerevisiae deletion strains, locus YDL035C, strain GPR1, stronger effect = lower value",0.864 (inactive)
same,normalized growth,"S. cerevisiae deletion strains, locus YDL074C, strain BRE1, stronger effect = lower value",0.764 (active)
same,normalized growth,"S. cerevisiae deletion strains, locus YDL101C, strain DUN1, stronger effect = lower value",0.925 (inactive)
same,normalized growth,"S. cerevisiae deletion strains, locus YDL134C, strain PPH21, stronger effect = lower value",0.886 (active)
same,normalized growth,"S. cerevisiae deletion strains, locus YDL185W, strain tfp1, stronger effect = lower value",0.951 (inactive)
same,normalized growth,"S. cerevisiae deletion strains, locus YDL192W, strain arf1, stronger effect = lower value",0.914 (active)
same,normalized growth,"S. cerevisiae deletion strains, locus YDR101C, strain arx1, stronger effect = lower value",0.936 (inactive)
same,normalized growth,"S. cerevisiae deletion strains, locus YDR150W, strain NUM1, stronger effect = lower value",0.949 (inactive)
same,normalized growth,"S. cerevisiae deletion strains, locus YDR162C, strain NBP2, stronger effect = lower value",0.752 (active)
same,normalized growth,"S. cerevisiae deletion strains, locus YDR318W, strain mcm21, stronger effect = lower value",0.868 (active)
same,normalized growth,"S. cerevisiae deletion strains, locus YDR388W, stronger effect = lower value",0.951 (inactive)
same,normalized growth,"S. cerevisiae deletion strains, locus YDR502C, strain sam2, stronger effect = lower value",0.907 (active)
same,normalized growth,"S. cerevisiae deletion strains, locus YEL061C, strain CIN8, stronger effect = lower value",0.941 (inactive)
same,normalized growth,"S. cerevisiae deletion strains, locus YER110C, stronger effect = lower value",0.914 (inactive)
same,normalized growth,"S. cerevisiae deletion strains, locus YER155C, strain BEM2, stronger effect = lower value",0.951 (inactive)
same,normalized growth,"S. cerevisiae deletion strains, locus YER167W, strain BCK2, stronger effect = lower value",0.899 (active)
same,normalized growth,"S. cerevisiae deletion strains, locus YGL078C, strain dbp3, stronger effect = lower value",0.961 (inactive)
same,normalized growth,"S. cerevisiae deletion strains, locus YGL086W, strain mad1, stronger effect = lower value",0.924 (active)
same,normalized growth,"S. cerevisiae deletion strains, locus YGL248W, strain PDE1, stronger effect = lower value",0.866 (active)
same,normalized growth,"S. cerevisiae deletion strains, locus YGR078C, strain PAC10, stronger effect = lower value",0.805 (active)
same,normalized growth,"S. cerevisiae deletion strains, locus YGR135W, strain pre9, stronger effect = lower value",0.819 (active)
same,normalized growth,"S. cerevisiae deletion strains, locus YGR229C, strain SMI1, stronger effect = lower value",0.664 (active)
same,normalized growth,"S. cerevisiae deletion strains, locus YGR252W, strain gcn5, stronger effect = lower value",0.793 (inactive)
same,normalized growth,"S. cerevisiae deletion strains, locus YHR030C, strain SLT2, stronger effect = lower value",0.718 (active) and 0.911 (inactive)
same,normalized growth,"S. cerevisiae deletion strains, locus YHR079C, strain IRE1 (second series), stronger effect = lower value",0.895 (active)
same,normalized growth,"S. cerevisiae deletion strains, locus YHR079C, strain IRE1, stronger effect = lower value",0.925 (inactive)
same,normalized growth,"S. cerevisiae deletion strains, locus YHR094C, strain hxt1, stronger effect = lower value",0.96 (inactive)
same,normalized growth,"S. cerevisiae deletion strains, locus YHR129C, strain ARP1, stronger effect = lower value",0.934 (inactive)
same,normalized growth,"S. cerevisiae deletion strains, locus YHR200W, strain rpn10, stronger effect = lower value",0.929 (inactive)
same,normalized growth,"S. cerevisiae deletion strains, locus YIL066C, strain RNR3, stronger effect = lower value",0.912 (inactive)
same,normalized growth,"S. cerevisiae deletion strains, locus YIL073C, strain SPO22, stronger effect = lower value",0.844 (inactive)
same,normalized growth,"S. cerevisiae deletion strains, locus YIL125W, strain kgd1, stronger effect = lower value",0.975 (inactive)
same,normalized growth,"S. cerevisiae deletion strains, locus YIR030C, strain dcg1, stronger effect = lower value",0.95 (inactive)
same,normalized growth,"S. cerevisiae deletion strains, locus YJL095W, strain BCK1, stronger effect = lower value",0.51 (active) and 0.918 (inactive)
same,normalized growth,"S. cerevisiae deletion strains, locus YJL134W, strain LCB3, stronger effect = lower value",0.948 (inactive)
same,normalized growth,"S. cerevisiae deletion strains, locus YJL168C, strain set2, stronger effect = lower value",0.944 (inactive)
same,normalized growth,"S. cerevisiae deletion strains, locus YJL187C, strain SWE1 (second series), stronger effect = lower value",0.879 (inactive)
same,normalized growth,"S. cerevisiae deletion strains, locus YJR043C, strain POL32, stronger effect = lower value",0.894 (inactive)
same,normalized growth,"S. cerevisiae deletion strains, locus YJR066W, strain TOR1, stronger effect = lower value",0.872 (inactive)
same,normalized growth,"S. cerevisiae deletion strains, locus YJR075W, strain HOC1, stronger effect = lower value",0.884 (inactive)
same,normalized growth,"S. cerevisiae deletion strains, locus YKL009W, strain mrt4, stronger effect = lower value",0.906 (inactive)
same,normalized growth,"S. cerevisiae deletion strains, locus YKL068W, stronger effect = lower value",0.967 (inactive)
same,normalized growth,"S. cerevisiae deletion strains, locus YKL085W, strain MDH1 (second series), stronger effect = lower value",0.963 (inactive)
same,normalized growth,"S. cerevisiae deletion strains, locus YKL085W, strain MDH1, stronger effect = lower value",0.963 (inactive)
same,normalized growth,"S. cerevisiae deletion strains, locus YKL190W, strain CNB1, stronger effect = lower value",0.948 (inactive)
same,normalized growth,"S. cerevisiae deletion strains, locus YKR001C, strain vps1, stronger effect = lower value",0.839 (active)
same,normalized growth,"S. cerevisiae deletion strains, locus YLR039C, strain RIC1, stronger effect = lower value",0.644 (active)
same,normalized growth,"S. cerevisiae deletion strains, locus YLR058C, strain SHM2, stronger effect = lower value",0.913 (inactive)
same,normalized growth,"S. cerevisiae deletion strains, locus YLR102C, strain apc9, stronger effect = lower value",0.958 (inactive)
same,normalized growth,"S. cerevisiae deletion strains, locus YLR113W, strain HOG1, stronger effect = lower value",0.952 (inactive)
same,normalized growth,"S. cerevisiae deletion strains, locus YLR262C, strain YPT6, stronger effect = lower value",0.652 (inactive)
same,normalized growth,"S. cerevisiae deletion strains, locus YLR268W, strain sec22, stronger effect = lower value",0.877 (active)
same,normalized growth,"S. cerevisiae deletion strains, locus YLR330W, strain CHS5, stronger effect = lower value",0.929 (inactive)
same,normalized growth,"S. cerevisiae deletion strains, locus YLR342W, strain FKS1 (second series), stronger effect = lower value",0.71 (active)
same,normalized growth,"S. cerevisiae deletion strains, locus YLR371W, strain rom2, stronger effect = lower value",0.959 (inactive)
same,normalized growth,"S. cerevisiae deletion strains, locus YLR418C, strain cdc73, stronger effect = lower value",0.685 (active)
same,normalized growth,"S. cerevisiae deletion strains, locus YML016C, strain PPZ1, stronger effect = lower value",0.929 (inactive)
same,normalized growth,"S. cerevisiae deletion strains, locus YML032C, strain rad52, stronger effect = lower value",0.757 (active)
same,normalized growth,"S. cerevisiae deletion strains, locus YML124C, strain tub3, stronger effect = lower value",0.952 (inactive)
same,normalized growth,"S. cerevisiae deletion strains, locus YMR078C, strain ctf18, stronger effect = lower value",0.912 (inactive)
same,normalized growth,"S. cerevisiae deletion strains, locus YMR223W, strain ubp8, stronger effect = lower value",0.875 (active)
same,normalized growth,"S. cerevisiae deletion strains, locus YMR263W, strain SAP30, stronger effect = lower value",0.871 (active)
same,normalized growth,"S. cerevisiae deletion strains, locus YMR307W, strain GAS1, stronger effect = lower value",0.625 (inactive)
same,normalized growth,"S. cerevisiae deletion strains, locus YNL067W, strain RPL9B, stronger effect = lower value",0.889 (inactive)
same,normalized growth,"S. cerevisiae deletion strains, locus YNL128W, strain TEP1, stronger effect = lower value",0.939 (inactive)
same,normalized growth,"S. cerevisiae deletion strains, locus YNL153C, strain GIM3, stronger effect = lower value",0.924 (inactive)
same,normalized growth,"S. cerevisiae deletion strains, locus YNL183C, strain NPR1, stronger effect = lower value",0.88 (inactive)
same,normalized growth,"S. cerevisiae deletion strains, locus YNL233W, strain BNI4, stronger effect = lower value",0.846 (active)
same,normalized growth,"S. cerevisiae deletion strains, locus YNL250W, strain rad50, stronger effect = lower value",0.923 (inactive)
same,normalized growth,"S. cerevisiae deletion strains, locus YNL271C, strain bni1, stronger effect = lower value",0.943 (inactive)
same,normalized growth,"S. cerevisiae deletion strains, locus YNL298W, strain CLA4, stronger effect = lower value",0.941 (inactive)
same,normalized growth,"S. cerevisiae deletion strains, locus YNL307C, strain MCK1, stronger effect = lower value",0.533 (active)
same,normalized growth,"S. cerevisiae deletion strains, locus YNL322C, strain KRE1, stronger effect = lower value",0.946 (inactive)
same,normalized growth,"S. cerevisiae deletion strains, locus YNR052C, strain pop2, stronger effect = lower value",0.902 (active)
same,normalized growth,"S. cerevisiae deletion strains, locus YOL006C, strain TOP1, stronger effect = lower value",0.472 (active)
same,normalized growth,"S. cerevisiae deletion strains, locus YOL012C, strain htz1",0.858 (inactive)
same,normalized growth,"S. cerevisiae deletion strains, locus YOL147C, strain pex11, stronger effect = lower value",0.944 (inactive)
same,normalized growth,"S. cerevisiae deletion strains, locus YOR061W, strain CKA2, stronger effect = lower value",0.941 (inactive)
same,normalized growth,"S. cerevisiae deletion strains, locus YOR069W, strain VPS5, stronger effect = lower value",0.95 (inactive)
same,normalized growth,"S. cerevisiae deletion strains, locus YOR136W, strain idh2, stronger effect = lower value",0.965 (inactive)
same,normalized growth,"S. cerevisiae deletion strains, locus YOR144C, strain elg1, stronger effect = lower value",0.949 (inactive)
same,normalized growth,"S. cerevisiae deletion strains, locus YOR184W, strain ser1, stronger effect = lower value",0.792 (active)
same,normalized growth,"S. cerevisiae deletion strains, locus YOR231W, strain MKK1, stronger effect = lower value",0.925 (inactive)
same,normalized growth,"S. cerevisiae deletion strains, locus YOR316C, strain cot1, stronger effect = lower value",0.943 (inactive)
same,normalized growth,"S. cerevisiae deletion strains, locus YPL055C, strain LGE1, stronger effect = lower value",0.83 (inactive)
same,normalized growth,"S. cerevisiae deletion strains, locus YPL241C, strain CIN2, stronger effect = lower value",0.946 (inactive)
same,normalized growth,"S. cerevisiae deletion strains, locus YPL256C, strain CLN2, stronger effect = lower value",0.911 (inactive)
same,normalized growth,"S. cerevisiae deletion strains, locus YPR119W, strain clb2, stronger effect = lower value",0.945 (inactive)
same,normalized growth,"S. cerevisiae deletion strains, locus YPR141C, strain kar3, stronger effect = lower value",0.967 (inactive)
same,normalized growth,"S. cerevisiae deletion strains, locus YPR163C, strain tif3, stronger effect = lower value",0.785 (active)
same,normalized growth,"S. cerevisiae deletion strains, locus YPR167C, strain met16, stronger effect = lower value",0.951 (inactive)
same,normalized growth,"S. cerevisiae deletion strains, strain wtn01, stronger effect = lower value",0.868 (active)
same,normalized growth,"S. cerevisiae strains, strain wild type, stronger effect = lower value",0.905 (inactive)
